From PubChem BioAssay (NCI)
About 83,000 compounds went through this panel and 20% of them were active in at least one assay; those are over-represented in the sample as a whole.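 Assay: single dose, 48 h. Readout: percent growth (0 = no net growth; negative = cell death). Active: <10.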 Active and inactive are the calls of the source.

Legend:
Assay in all cases: NCI-60 one-dose screen, 48 h (100 = growth as untreated, 0 = no growth, -100 = all killed)
Details in all cases: 10 µM unless noted
[1] = system: T-47D breast
[2] = system: BT-549 breast
[3] = system: MDA-MB-435 melanoma
[4] = system: SW-620 colon
[5] = system: MCF7 breast
[6] = system: HCT-116 colon
[7] = system: KM12 colon
[8] = system: HCC-2998 colon

Measured: growth

OCCCCc1nccc2c1[nH]c1ccccc12
inactive: [1] 110% | [2] 57.5% | [3] 85.7% | [4] 108% | [5] 89% | [6] 101% | [7] 110%

CC1=NN(c2cccc(Cl)c2)C(=O)/C1=C\c1cn(CC(O)CN2CCCCC2)c2ccccc12 (configuration not stated)
inactive: [1] 83.3% | [2] 96.1% | [5] 41.1% | [6] 10.2% | [7] 29.7%
active: [3] 1.51% | [4] 7.47%

COc1ccc(-c2cc(-c3cc(OC)ccc3O)[nH]c(=O)c2C#N)cc1
inactive: [1] 45.6% | [2] 22.1% | [4] 34.4% | [5] 46.4% | [6] 33.6% | [8] 72.9% | [7] 41.8%
active: [3] -0.171%

COc1cc(C(=O)/C=C/c2c(-c3ccc(F)cc3)nc3ncccn23)cc(OC)c1OC
inactive: [1] 59.8% | [2] 32.5% | [3] 11.9% | [4] 32.2% | [5] 10% | [8] 44.1% | [7] 22.3%

COc1ccc(OC)c(/C=C2\COc3ccc(O)cc3C2=O)c1
inactive: [1] 96.7% | [2] 93.5% | [3] 29.1% | [4] 14.3% | [5] 19.7% | [8] 112% | [7] 60.2%

c1ccc(-c2oc3ccccc3c2-c2ccccc2)cc1
inactive: [1] 75.7% | [2] 106% | [3] 99.5% | [4] 105% | [5] 115% | [8] 111% | [7] 104%

CCCCCCCCc1cc[n+](CC(=O)c2ccc(Br)cc2)cc1
active: [1] -16.6% | [3] -15.1% | [4] -33.7% | [5] -74% | [8] -67.4% | [7] -56.8%
inactive: [2] 77.8%

COc1ccc(OC)c(C(=O)Nc2cccc(-c3cc(=O)c4ccccc4o3)c2)c1
inactive: [1] 85.6% | [2] 88.2% | [3] 96.2% | [4] 96.8% | [5] 92% | [6] 88% | [8] 104% | [7] 92.5%

Clc1ccc(-c2nnc(Cn3ccnc3)o2)cc1
inactive: [1] 100% | [2] 120% | [3] 105% | [4] 98.6% | [5] 94.4% | [8] 110% | [7] 105%

CCCCCCCCCCCCCCCCCC1=NCCN1C(=O)OCCO
active: [3] -21.2% | [5] -45.6%
inactive: [1] 57.3% | [2] 113% | [7] 21.4%

CC(=[N-])N1CCC[C@@H](Nc2c3ccccc3nc3ccccc23)C1.[Cl][Pt].[NH-]CCC[NH-]
inactive: [1] 14.8% | [2] 79% | [3] 81.9% | [5] 10.6% | [6] 14.9% | [8] 49.7% | [7] 49%

COc1cc2nc(Nc3ccc(F)cc3)nc(N)c2cc1OC
inactive: [1] 83.2% | [2] 93.9% | [3] 96.2% | [5] 82.9% | [6] 89.4% | [8] 113% | [7] 94.7%

CCOC(=O)c1ccc(-c2ccc3cc(OC)ccc3c2)nc1C
inactive: [1] 91.6% | [2] 104% | [3] 94.3% | [5] 93% | [6] 78.1% | [8] 101% | [7] 100%

CN(C)CCC(O)(Cc1ccccc1)c1ccccc1 (configuration not stated)
inactive: [1] 96.4% | [3] 91.8% | [4] 114% | [5] 110% | [6] 103% | [8] 87%

CSc1ncc(C)c(Nc2ccc(Cl)cc2)n1
inactive: [1] 119% | [2] 87.1% | [3] 106% | [4] 102% | [6] 94.2% | [8] 113% | [7] 100%

O=C(Oc1ccc[nH]c1=O)c1cc([N+](=O)[O-])cc([N+](=O)[O-])c1
inactive: [1] 109% | [2] 75.6% | [3] 121% | [5] 96.2% | [6] 103% | [7] 116%

N#Cc1c(-c2ccccc2)nc(SCC2CO2)nc1N1CCOCC1 (configuration not stated)
inactive: [1] 15.4% | [2] 11.4% | [3] 69.3% | [4] 84.4% | [5] 44.8% | [8] 101% | [7] 87.1%

O=C(CCCCCCCn1cc(-c2cccnc2)nn1)Nc1ccccc1-c1ccccc1
inactive: [1] 28% | [3] 22.5% | [4] 20.6% | [5] 38.5% | [8] 38.1% | [7] 29.4%
active: [6] 0.699%

CCCCC1COc2cccc3c(SCC(=O)N(C)c4cccc(Cl)c4)cc[n+]1c23 (configuration not stated)
inactive: [1] 107% | [2] 107% | [3] 120% | [4] 110% | [5] 94.3% | [8] 104% | [7] 103%

CCOC(=O)c1nnn(-c2ccccc2)c1C1=CN(C)CCC1
inactive: [1] 93.3% | [2] 99.4% | [3] 105% | [4] 101% | [5] 92.9% | [8] 95.9% | [7] 99.9%

Cc1ccc(/C=C(\C#N)n2nnc3cc(Cl)c(Cl)cc32)cc1
active: [2] 7.89% | [3] -46.7% | [5] 6.58% | [6] 8.31% | [7] 0.682%
inactive: [1] 15.1% | [8] 13.6%

O=C(Nc1ccccn1)[C@H](O)[C@@H](O)C(=O)N1CCOCC1
inactive: [1] 100% | [2] 114% | [3] 111% | [5] 110% | [6] 99.3% | [8] 116% | [7] 108%

CN=C1C=CC(=C(c2ccc(N(C)C)cc2)c2ccc(N(C)C)cc2)C=C1
active: [1] 3.04% | [2] -34.3% | [3] -51% | [6] -7.21% | [8] -31% | [7] -76.2%

C/C(Cc1ccc(Cl)cc1)=C(/c1ccc(Cl)cc1)c1ccc(OCCN(C)C)cc1
inactive: [1] 47.9% | [2] 103% | [3] 44.6% | [5] 11% | [6] 16.5% | [7] 27.9%
active: [8] 1.6%

Cc1cc(C)on1
inactive: [1] 94.4% | [3] 99.5% | [4] 110% | [5] 96.6% | [6] 110% | [8] 94.5%

CCOC(=O)N1CCc2c(sc3c2C(=O)N[C@H](c2ccc(OC)cc2)N3)C1
inactive: [1] 79% | [2] 108% | [3] 98.7% | [5] 97.7% | [6] 93.3% | [8] 104% | [7] 102%

N#Cc1c(N)n2c(nc1=Nc1ccc(Cl)cc1)sc1cc(Cl)ccc12
inactive: [1] 73.8% | [3] 102% | [4] 87.9% | [5] 60.5% | [6] 89.1% | [8] 107% | [7] 29.5%

CCCCCCNCc1cc(C(C)(C)C)cc(CNCCCCCC)c1O
active: [1] -41.6% | [2] -81% | [3] -82.8% | [4] -69.6% | [6] -90.8% | [8] -85.2% | [7] -83%

COc1ccccc1C(=O)NC(=S)Nc1ccc(-c2nc3ccccc3[nH]2)cc1
inactive: [1] 80.3% | [2] 32.3% | [3] 50.3% | [5] 21.3% | [8] 85.9% | [7] 53.2%

COc1ccccc1NC(=O)Nc1ccc(-c2nc3ccccc3o2)cc1
inactive: [1] 68.1% | [2] 92.3% | [3] 104% | [5] 99% | [6] 93.7% | [8] 106% | [7] 105%

Cc1nc(Nc2ccc(N)cc2)c2ccccc2n1
inactive: [1] 101% | [2] 104% | [3] 64.6% | [5] 75.8% | [6] 95.3% | [8] 104% | [7] 98.3%

CSc1ccc(Cl)c(C(=O)Nc2sccc2C(N)=O)c1
inactive: [1] 44.1% | [3] 110% | [4] 96.5% | [5] 64.8% | [6] 109% | [8] 102% | [7] 99.8%

COc1cccc(/C=C2\COc3ccc(O)cc3C2=O)c1OC
active: [7] 7.8%
inactive: [1] 74.8% | [2] 57.8% | [3] 19.7% | [5] 12.2% | [6] 34.3% | [8] 94.1%

CCN(CC)CC(O)CNc1c2ccc(Cl)cc2nc2ccc(OC)cc12 (configuration not stated)
inactive: [1] 49.7%
active: [3] -72.1% | [4] -37% | [5] -0.467% | [6] -32.1% | [8] -92.2% | [7] -30.9%

O=C1/C(=C/c2ccc([N+](=O)[O-])cc2)COc2ccc(O)c(O)c21
inactive: [2] 24.3%
active: [1] -5.74% | [3] 0.103% | [4] -40.6% | [5] 8.42% | [8] -77.8% | [7] -55.3%

O=C1C=CC(=Nc2cc(Br)c(O)c(Br)c2)C=C1
inactive: [1] 70.7% | [2] 55.1% | [3] 36.1% | [5] 40.1% | [6] 43.5% | [8] 102% | [7] 94.7%
